Inconclusive results are not listed. Active and inactive are the calls of the source. Calls follow the shape of the dose curve; as a rule, active = well fitted inhibition curve with a large enough effect; inconclusive = small, poorly fitted or top-dose-only effect, or effect the other way; inactive = flat fitted curve, though single readings scatter. Positions of bridges follow the written chain, without caps; N, C: chain ends. Non-standard residues stand in square brackets, D forms with d. Residues, ends and D or L forms follow the SMILES beside them. ξ: configuration not given here. *: point of attachment. Octanoyl(6-Me) = CCC(C)CCCCC(=O)*; ξThr(3R) = C[C@@H](O)C(N)C(=O)O; dDab = NCC[C@@H](N)C(=O)O; Dab = NCC[CH](N)C(=O)O
% is scaled to controls: 0 for no effect and ±100 for the full control effect; potency is read from the fitted curve at half-maximal effect.

In the experiment the target is Menin (Homo sapiens) (UniProt O00255). Put plainly: Confirmation of Inhibitors Targeting the Menin-MLL Interaction in MLL Related Leukemias: Confirmation in an HTRF (commercial TR-FRET) Assay using His-tagged menin and biotin-labeled MLL peptide. Conditions: His-menin / biotin-MLL peptide binding; series mostly up to 126 µM; activity change, negative = inhibition: at the top concentration. The essentials: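 HTRF: His6-menin (200 nM) and biotin-MLL-w.t. peptide (80 nM) preincubated 15 min, then compounds 1 hr at ambient, before Eu-cryptate anti-His (3.5 nM) and streptavidin-XL665 (10 nM) for 1 h; 50 mM Tris-HCl pH 7.5, 50 mM NaCl, 1 mM DTT, BSA.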
Sequence of Menin (Homo sapiens) (O00255 whole entry, looked up): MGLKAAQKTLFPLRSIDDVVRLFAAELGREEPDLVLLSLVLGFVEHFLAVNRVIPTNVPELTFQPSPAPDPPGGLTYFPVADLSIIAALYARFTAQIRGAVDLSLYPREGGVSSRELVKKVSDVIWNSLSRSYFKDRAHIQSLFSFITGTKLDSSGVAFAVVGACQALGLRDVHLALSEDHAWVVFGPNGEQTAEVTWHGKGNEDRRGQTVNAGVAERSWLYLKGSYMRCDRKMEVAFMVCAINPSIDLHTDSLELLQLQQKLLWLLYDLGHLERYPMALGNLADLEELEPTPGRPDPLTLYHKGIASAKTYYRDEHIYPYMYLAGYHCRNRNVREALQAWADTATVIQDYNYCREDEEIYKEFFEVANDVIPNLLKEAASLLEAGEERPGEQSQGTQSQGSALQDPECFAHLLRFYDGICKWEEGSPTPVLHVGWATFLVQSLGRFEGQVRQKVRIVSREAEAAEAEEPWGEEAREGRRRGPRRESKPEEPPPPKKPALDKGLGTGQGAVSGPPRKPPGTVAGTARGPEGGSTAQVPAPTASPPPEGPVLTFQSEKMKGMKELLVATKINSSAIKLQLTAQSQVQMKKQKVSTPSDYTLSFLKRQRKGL
As for `O=C(O)c1cc(S(=O)(=O)O)cc(Nc2c3ccccc3nc3ccccc23)c1O`, the “activity change, negative = inhibition” value is 3.8% [at 383 µM] (inactive).

`C=CCN(CC=C)S(=O)(=O)c1ccc(NC(=S)NC(=O)/C=C/c2cccc3ccccc23)cc1`: the “activity change, negative = inhibition” value was -9.11% (inactive). Still for that read-out and setting: the figure for `Cc1cc2c(c(=O)n1Cc1ccccc1)C1O[C@](c3ccsc3)(Cc3cc(C#N)ccc31)O2` is -8.97% [at 31.5 µM] (inactive); for `Cc1ccccc1CN1CCN(C(C)C(=O)NCc2ccccc2)CC1` (stereo not given) it is -4.31% (inactive); for `COc1cccc(C(=O)/C=C/Nc2ccc(S(=O)(=O)Nc3ccc(C(C)=O)cc3)cc2)c1` it is -17.8% [at 383 µM] (inactive). `Fc1ccccc1C1c2cccn2CCN1C(=S)Nc1ccc(Br)cc1` (stereo not given): the “activity change, negative = inhibition” value is -15.8% (inactive).

Turning to `CCOC(=O)Cn1c2ccccc2n2nc(CCC(=O)O)c(=O)nc12`, the “activity change, negative = inhibition” value is -0.0741% (inactive).

Regarding `CCC(C)CCCCC(=O)NC(CCN)C(=O)NC(C(=O)NC(CCN)C(=O)NC1CCNC(=O)C(C(C)O)NC(=O)C(CCN)NC(=O)C(CCN)NC(=O)C(CC(C)C)NC(=O)C(Cc2ccccc2)NC(=O)C(CCN)NC1=O)C(C)O` (stereo not given) ({Octanoyl(6-Me)}-[Dab]T[Dab][Dab][Dab]FL[Dab][Dab]T; lactam 4-C; configuration not given here), the “activity change, negative = inhibition” value is -21.9% (inactive). The same measure, in the same setting: then `COc1cc(OC)cc(C(=O)N/N=C/c2ccc(OC)c(COc3ccc4ccccc4c3)c2)c1`, with -18.7% (inactive); and `Cc1ccc(NC(=O)C(C)N2C(=O)c3ccccc3C2=O)c(C)c1` (stereo not given), with 6.35% (inactive); and `CSC[C@@H]1NC(=S)N(c2ccc(C)cc2)C1=O`, with -2.46% (inactive). The same measure, in the same setting: the figure for `c1ccc2c(c1)NCC1CCCN21` (stereo not given) is -0.883% (inactive). Turning to `CCc1cc2c(N3CCN(C(=O)c4ccco4)CC3)ncnc2s1`, the Potency is 100 µM (active). With `CN(CCOc1ccc(Cl)cc1)CC(O)c1ccccc1` (stereo not given), the “activity change, negative = inhibition” value is -2.63% [at 383 µM] (inactive). Same read-out and setting: then `O=C(Nc1nccs1)C(Br)C(Br)c1ccccc1` (stereo not given), with -8.15% [at 383 µM] (inactive); and `CCC(C)CCCCC(=O)N[C@@H](CCN)C(=O)N[C@H](C(=O)N[C@@H](CCN)C(=O)N[C@H]1CCNC(=O)C([C@@H](C)O)NC(=O)[C@@H](CCN)NC(=O)[C@H](CCN)NC(=O)[C@H](CC(C)C)NC(=O)[C@@H](CC(C)C)NC(=O)[C@H](CCN)NC1=O)[C@@H](C)O` (stereo partly drawn) ({Octanoyl(6-Me)}-[Dab]T[Dab][Dab][Dab][dL]L[Dab][dDab][ξThr(3R)]; lactam 4-C), with -4.21% [at 62.9 µM] (inactive); and `CCc1nn(C)c2c(=O)c(=O)c2n(C)[nH]1`, with 7.67% (inactive). On the same count and under the same terms, the figure for `CCCn1c(C2CCCN2c2nc(C)cs2)nc2cc(Cl)c(Cl)cc21` (stereo not given) is 1.08% (inactive). The same measure, in the same setting: the figure for `O=C(C1=C(O)C(=O)N(CCN2CCOCC2)C1c1cccc(Br)c1)c1cccs1` (stereo not given) is -7.5% [at 383 µM] (inactive); for `Cc1ccc(C#CC(C)(O)C(C)(C)C)cn1` (stereo not given) it is 0.885% (inactive); for `CCN1C(=O)c2ccccc2S(=O)(=O)c2ccc(C(=O)NCCCN(CC(C)C)CC(C)C)cc21` it is 2.24% (inactive).

With `COc1ccc(N(C(=O)c2ccncc2)S(=O)(=O)c2ccc(Cl)cc2)cc1`, the “activity change, negative = inhibition” value is 8.53% (inactive). As to `O=C1C(SCCO)=C(SCCO)C(=O)c2ccccc21`, the Potency was 39.8 µM (active). As to `Cc1ccc(-c2cc(C(=O)Nc3cc(C)ccc3O)no2)cc1`, the “activity change, negative = inhibition” value was -8.8% (inactive).

On to `CCOc1ccc(CCNC(=O)C(C)N2C(=O)CC(C)(C)Sc3ccccc32)cc1` (stereo not given), for which the “activity change, negative = inhibition” value was 10.9% (inactive). In the case of `CNC[C@H](CC1CCCCC1)NC[C@H](Cc1ccccc1)NCCC12CC3CC(CC(C3)C1)C2`, the Potency was 251 µM (active). As for `Cc1cc2ccccc2nc1SCC(=O)Nc1nc(-c2ccccc2)cs1`, the “activity change, negative = inhibition” value was -6.54% [at 383 µM] (inactive). For the molecule `Cc1nc(N2CCN(C)CC2)c2c3c(sc2n1)CCCC3`, the “activity change, negative = inhibition” value was 0.279% (inactive). Take `Cc1cnc(NC(=O)C2C(=O)c3ccccc3S(=O)(=O)N2C)s1` (stereo not given): the “activity change, negative = inhibition” value is -8.7% [at 383 µM] (inactive).

As for `CCCc1cc(=O)oc2c3c(c(Cl)cc12)OCN(CCCO)C3`, the “activity change, negative = inhibition” value is -14.5% [at 383 µM] (inactive). The same measure, in the same setting: the figure for `COc1ccccc1N(CC1CO1)S(=O)(=O)c1ccccc1` (stereo not given) is 2.5% (inactive); for `CN1CCN(CC(=O)c2ccccc2F)CC1` it is 7.33% (inactive); for `Cc1ccc[n+](-c2nc([O-])sc2/C=N/Nc2ccc([N+](=O)[O-])cc2)c1` it is 11.4% (inactive).

On to `Cn1c(=O)n(C)c2cc3[nH]cnc3cc21`, for which the “activity change, negative = inhibition” value is 5.86% (inactive). The same measure, in the same setting: then `O=C(O)c1ccccc1NS(=O)(=O)c1cccc(-n2sc3ccccc3c2=O)c1`, with -24.1% [at 383 µM] (inactive).
